Assay [1] can be described thus: Quantitative High-Throughput drug screen in 47 multiple myeloma cell lines against the NCATS MIPE library collection: XG6_PLB cell viability assay (AID 1919865). Note: nearly all actives have a fitted effect of over 40% in size. Note: potency is the fitted concentration of half-maximal effect. In short, it runs like this:
(§1)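 500 cells/well per myeloma line exposed to pinned MIPE 4.0 compounds for 48 h at 37 °C, 5% CO2. Viability read as ATP by CellTiter-Glo luminescence, normalised to DMSO-only (100%) and media-only (0%) wells.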

Assay [2] is described as follows: Quantitative High-Throughput drug screen in 47 multiple myeloma cell lines against the NCATS MIPE library collection: PE2_PLB cell viability assay (AID 1919869). Note: nearly all actives have a fitted effect of over 35% in size. Note: potency is the fitted concentration of half-maximal effect. The method, boiled down:
as §1

Assay [3] in a line: Quantitative High-Throughput drug screen in 47 multiple myeloma cell lines against the NCATS MIPE library collection: RPMI8226_ATCC cell viability assay (AID 1919871). Note: nearly all actives have a fitted effect of over 30% in size. Note: potency is the fitted concentration of half-maximal effect. In short, it runs like this: as §1
Assay [4] can be described thus: Quantitative High-Throughput drug screen in 47 multiple myeloma cell lines against the NCATS MIPE library collection: OPM2_DSMZ cell viability assay (AID 1919872). Note: nearly all actives have a fitted effect of over 30% in size. In short, it runs like this: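 CellTiter-Glo luminescence (ATP) after 48 h compound exposure, 37C/5% CO2; 500 cells/well; MIPE 4.0 approved/investigational drugs pinned in; DMSO = 100%, media only = 0% viability.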

The nature of assay [5]: Quantitative High-Throughput drug screen in 47 multiple myeloma cell lines against the NCATS MIPE library collection: KMS11_JCRBsus cell viability assay (AID 1919873). Note: nearly all actives have a fitted effect of over 50% in size. Note: potency is the fitted concentration of half-maximal effect. In short, it runs like this:
as §1

The target of assay [6] is Cytochrome P450 3A4 (Homo sapiens) (UniProt P08684). Kind of assay: qHTS for inhibitors of CYP3A4 against the NCATS DSHEA and TCM libraries (AID 1919971).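 Note: % is set by controls: 0 for no effect and ±100 for the full control effect; inhibition lowers luminescence from luciferin made by CYP3A4.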 The method, boiled down:
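Read-out is luminescence after P450-Glo detection (30 min, RT). Before that: 15 min compound–enzyme preincubation, then 30-45 min reaction with 1x NADPH regeneration solution, substrate concentration isoform-specific.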
(qHTS replaces the single test concentration by a dilution series.)

Assay [7] has as its target Cytochrome P450 2D6 (Homo sapiens) (UniProt P10635). Kind of assay: qHTS for inhibitors of CYP2D6 against the NCATS DSHEA and TCM libraries (AID 1919972). Note: % is set by controls: 0 for no effect and ±100 for the full control effect. In short, it runs like this:
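Luminescent P450-Glo read-out of CYP2D6 turnover of a luciferin substrate after NADPH-driven reaction of 30-45 min at room temperature. Compounds were first preincubated 15 min with enzyme at titrated concentrations; quinidine was the intraplate control.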

A short description of assay [8]: KB-3-1 P-gp reporter qHTS against the NCATS DSHEA and TCM libraries (AID 1919975). Note: 0% is about no effect. The method, boiled down:
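Cell viability qHTS: 500 KB-3-1 cells/well, substances in titration, ~72 h, 37C; luminescent CellTiter-Glo read.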

Assay [9] has as its target Cytochrome P450 1A2 (Homo sapiens) (UniProt P05177). Put plainly: qHTS for inhibitors of CYPIA2 against the NCATS DSHEA and TCM libraries (AID 1919976).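 Note: light from luciferin formed by CYP1A2 from a pro-luciferin substrate; series mostly up to about 37 µM; % is set by controls: 0 for no effect and ±100 for the full control effect.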 The method, boiled down:
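CYP1A2 + luciferin substrate, 100 mM KPO4-type buffer; cmpd 15 min RT; 1x NADPH regen, 30-45 min RT dark; detection reagent 30 min RT; luminescence. Minus-enzyme wells as background; furafylline intraplate control.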

Assay [10] is described as follows: qHTS Counterscreen for compound interference against the NCATS DSHEA and TCM libraries (AID 1919978).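 Note: compounds preincubated with 1 µM D-luciferin or buffer before detection reagent; % of control where 0% means no effect.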 Particulars: firefly luciferase detection reagent interference, luminescence. The method, boiled down:
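Interference check: test samples were incubated with D-luciferin (final 1 uM) or buffer only for 15 min, room temperature, in a qHTS titration up to 39.8 uM, then developed with detection reagent and read by luminescence.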

Assay [11] can be described thus: Quantitative High-Throughput drug screen in 47 multiple myeloma cell lines against the NCATS MIPE library collection: OCIMY7_PLB cell viability assay (AID 1918987). Note: potency is the fitted concentration of half-maximal effect; nearly all actives have a fitted effect of over 65% in size. Particulars: OCI-MY7 myeloma viability, CellTiter-Glo ATP, 48 h. In short, it runs like this: as §1
(ATP-based viability assays read luminescence as a measure of living cells.)

Assay [12] can be described thus: Quantitative High-Throughput drug screen in 47 multiple myeloma cell lines against the NCATS MIPE library collection: OCIMY5_PLB cell viability assay (AID 1918988). Note: potency is the fitted concentration of half-maximal effect; nearly all actives have a fitted effect of over 65% in size. Particulars: OCI-MY5 myeloma viability, ATP luminescence, 48 h. The method, boiled down:
as §1

The nature of assay [13]: Quantitative High-Throughput drug screen in 47 multiple myeloma cell lines against the NCATS MIPE library collection: OPM1_PLB cell viability assay (AID 1918989). Note: nearly all actives have a fitted effect of over 40% in size. Note: potency is the fitted concentration of half-maximal effect. In short, it runs like this: as §1
Assay [14] can be described thus: Quantitative High-Throughput drug screen in 47 multiple myeloma cell lines against the NCATS MIPE library collection: SKMM1_PLB cell viability assay (AID 1919863). For viability: series mostly up to about 46 µM. Note: nearly all actives have a fitted effect of over 35% in size. Note: potency is the fitted concentration of half-maximal effect. Conditions: SKMM1 myeloma viability, CellTiter-Glo ATP, 48 h; viability: stronger effect = lower value. The method, boiled down:
as §1

Assay [15] is described as follows: Quantitative High-Throughput drug screen in 47 multiple myeloma cell lines against the NCATS MIPE library collection: U266_ATCC cell viability assay (AID 1919864). Note: nearly all actives have a fitted effect of over 35% in size. Note: potency is the fitted concentration of half-maximal effect. In short, it runs like this:
as §1

A short description of assay [16]: Quantitative High-Throughput drug screen in 47 multiple myeloma cell lines against the NCATS MIPE library collection: XG1_PLB cell viability assay (AID 1919866). Note: nearly all actives have a fitted effect of over 35% in size. Note: potency is the fitted concentration of half-maximal effect. The method, boiled down:
as §1

Assay [17] is described as follows: Quantitative High-Throughput drug screen in 47 multiple myeloma cell lines against the NCATS MIPE library collection: VP6_DJ cell viability assay (AID 1919867). Note: nearly all actives have a fitted effect of over 40% in size. Note: potency is the fitted concentration of half-maximal effect. In short, it runs like this: as §1
Assay [18] in a line: Quantitative High-Throughput drug screen in 47 multiple myeloma cell lines against the NCATS MIPE library collection: UTMC2_PLB cell viability assay (AID 1919868). Note: potency is the fitted concentration of half-maximal effect; nearly all actives have a fitted effect of over 55% in size. Conditions: CellTiter-Glo ATP luminescence, 48 h. In short, it runs like this: as §1
A short description of assay [19]: Quantitative High-Throughput drug screen in 47 multiple myeloma cell lines against the NCATS MIPE library collection: PCM6_Riken cell viability assay (AID 1919870). Note: nearly all actives have a fitted effect of over 30% in size. Note: potency is the fitted concentration of half-maximal effect. The method, boiled down: as §1
Assay [20] can be described thus: Quantitative High-Throughput drug screen in 47 multiple myeloma cell lines against the NCATS MIPE library collection: KMS28BM_JCRB cell viability assay (AID 1919874). Note: nearly all actives have a fitted effect of over 35% in size. Note: potency is the fitted concentration of half-maximal effect. In short, it runs like this: as §1

Unmarked numbers belong to inactive results. Results filed as inconclusive are left out. Calls of active or inactive are those of the source. Calls come from the whole dose curve; as a rule, active = well fitted curve in the direction sought with a large enough effect; inconclusive = small, poorly fitted or top-dose-only effect, or another doubt; inactive = no such curve, though single readings can be large; an effect the other way counts as inactive or inconclusive.

Chain of Cytochrome P450 1A2 (Homo sapiens) (P05177 whole entry, looked up): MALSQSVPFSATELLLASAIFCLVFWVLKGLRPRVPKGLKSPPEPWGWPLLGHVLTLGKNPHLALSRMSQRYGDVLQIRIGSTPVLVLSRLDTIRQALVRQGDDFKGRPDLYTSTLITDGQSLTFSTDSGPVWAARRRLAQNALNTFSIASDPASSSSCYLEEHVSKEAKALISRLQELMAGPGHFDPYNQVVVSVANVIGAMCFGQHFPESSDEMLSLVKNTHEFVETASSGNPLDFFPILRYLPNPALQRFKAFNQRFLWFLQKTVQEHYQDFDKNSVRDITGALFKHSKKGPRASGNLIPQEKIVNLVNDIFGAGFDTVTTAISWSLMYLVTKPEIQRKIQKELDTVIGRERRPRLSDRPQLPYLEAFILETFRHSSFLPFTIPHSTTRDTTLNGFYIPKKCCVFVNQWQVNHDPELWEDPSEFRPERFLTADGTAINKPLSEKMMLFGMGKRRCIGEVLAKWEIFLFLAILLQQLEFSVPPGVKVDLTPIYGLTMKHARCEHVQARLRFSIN
Chain of Cytochrome P450 3A4 (Homo sapiens) (P08684 whole entry, looked up, canonical isoform): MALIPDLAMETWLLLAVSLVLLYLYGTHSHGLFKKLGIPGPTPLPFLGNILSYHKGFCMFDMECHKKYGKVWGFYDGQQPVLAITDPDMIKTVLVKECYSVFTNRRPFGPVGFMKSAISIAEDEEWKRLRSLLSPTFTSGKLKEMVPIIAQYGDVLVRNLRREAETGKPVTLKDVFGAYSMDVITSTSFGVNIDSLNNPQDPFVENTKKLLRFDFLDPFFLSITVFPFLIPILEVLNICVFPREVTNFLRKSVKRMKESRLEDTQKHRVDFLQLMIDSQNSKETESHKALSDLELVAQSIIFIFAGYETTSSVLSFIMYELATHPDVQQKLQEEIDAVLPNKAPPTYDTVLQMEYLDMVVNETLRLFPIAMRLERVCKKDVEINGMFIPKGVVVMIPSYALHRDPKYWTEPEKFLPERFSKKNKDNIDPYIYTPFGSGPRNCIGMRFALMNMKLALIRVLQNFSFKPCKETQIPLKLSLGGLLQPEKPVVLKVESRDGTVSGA
Chain of Cytochrome P450 2D6 (Homo sapiens) (P10635 whole entry, looked up): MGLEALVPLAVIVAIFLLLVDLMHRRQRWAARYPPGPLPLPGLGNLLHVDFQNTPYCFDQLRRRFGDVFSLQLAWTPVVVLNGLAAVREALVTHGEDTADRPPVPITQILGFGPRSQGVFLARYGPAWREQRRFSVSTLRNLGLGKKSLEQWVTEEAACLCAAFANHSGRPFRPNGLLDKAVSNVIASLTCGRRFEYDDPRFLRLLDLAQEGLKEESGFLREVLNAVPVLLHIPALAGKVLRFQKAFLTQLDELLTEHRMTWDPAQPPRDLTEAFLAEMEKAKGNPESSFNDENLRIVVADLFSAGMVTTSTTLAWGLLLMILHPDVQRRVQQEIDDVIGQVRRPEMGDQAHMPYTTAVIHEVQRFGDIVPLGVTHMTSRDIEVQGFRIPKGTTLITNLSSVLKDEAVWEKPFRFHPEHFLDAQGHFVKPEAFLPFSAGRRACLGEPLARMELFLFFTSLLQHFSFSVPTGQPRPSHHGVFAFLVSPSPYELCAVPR

`O=C(O)c1nn(Cc2ccc(Cl)cc2Cl)c2ccccc12`: the Potency result in assay [1], in assay [2], in assay [3] and in assay [5] was “inactive” in each case. In addition, in assay [4], the molecule was classed as inactive.
For the molecule `C[C@]12CC[C@H](O)CC1=CC[C@@H]1[C@@H]2CC[C@]2(C)C(=O)CC[C@@H]12`, the molecule was called inactive in [6], in assay [7], in assay [8] and in assay [9]. Further, in assay [10], the max response is -2.96%.
In the case of `C[C@@H]1C[C@@H]([C@H](O)CC2CC(=O)NC(=O)C2)C(=O)[C@@H](C)C1`, the Potency in [11] is 2640 nM (active); in assay [12], 1660 nM (active); in assay [13], 833 nM (active); in assay [14], 296 nM (active); in [15], 1050 nM (active); in [1], 743 nM (active). In addition, the Potency in assay [16] is 372 nM (active); in [17], 296 nM (active); in assay [18], 833 nM (active); in assay [2] it was 1480 nM (active); in assay [19], 935 nM (active); in [3], 833 nM (active). In addition, the Potency was 187 nM (active) in assay [5] and 833 nM (active) in assay [20].
In general, viability refers to a read-out of living cells in per cent, often relative to untreated cells. Consider `COc1ccc(C(=O)N2CCCC2=O)cc1`, for which the Potency in [12] is 662 nM (active); in assay [3] it was 2350 nM (active); in [5], 20900 nM (active); in [20], 8330 nM (active). For the same molecule, the viability in assay [14] is 101%. For the same molecule, the Potency result in assay [15], in [1], in [16] and in assay [2] was “inactive” in each case.
With `COC(=O)C1=CCCN(C)C1`, the Potency result in [13], in [1], in [17], in [2], in [19] and in assay [5] was “inactive” throughout. For the same molecule, the Potency entry in assay [20] was “inactive”. For the same molecule, the outcome in [4] was inactive.

(Values after PubChem BioAssay (NCATS).)
